Data on 28 compounds can be found in ChEMBL document CHEMBL3988442, “University of Dundee, Small-Polar-MMV Screening Library” (2021).

The test system of this assay is Leishmania donovani. Description: Leishmania intramacrophage assay. Also noted: scale not given: in the data most compounds retested in dose-response had high values. The class given is functional, organism-based.

Hit rate of the full screen: of about 69,000 compounds, about 1,000 (1.4%) showed an effect of 50% or more. For the sample, strong results were picked, then their nearest neighbours and some compounds at random.

Regarding `CC(C)CCN(C)Cc1ccccc1-c1nc(C(C)C)cc(=O)[nH]1`, the “Percent Effect” value (30.3 µM, […]) amounted to 41.3%.

As to `CNc1cc2c(nn1)CCN(C(=O)c1coc(Br)c1)C2`, the “Percent Effect” value (30 µM) is recorded as -2.691%.

Regarding `COCCC1(CO)CCCN(Cc2cc(C(F)(F)F)ccc2F)C1` (stereo not drawn), for the setting “30.3 µM, […]”, the “Percent Effect” value turned out to be 0.4261%.

Consider `O=C(Nc1cccc(CN2CCC(CO)CC2)c1)c1cc(Cl)c[nH]1`, for which the “Percent Effect” value (30.3 µM, […]) is reported as 28.48%.

Regarding `COCCNC(=O)Cn1cc2c(n1)c(C)nn2C`, the “Percent Effect” value (30.3 µM, […]) is given as -28.68%.

Turning to `O=C(NCCSC1CCCC1)c1cc(C2CC2)on1`, for the setting “30.3 µM, […]”, the “Percent Effect” value is on record as -5.763%.

As to `Cc1ccc2nc(C)cc(C(=O)NCc3csc(N(C)C)n3)c2c1`, the “Percent Effect” value (30.3 µM, […]) was 25.38%.

As for `COCCN(C)CC1CCCN1S(=O)(=O)Cc1ccccc1F` (stereo not drawn), the “Percent Effect” value (30.3 µM, […]) is -13.31%.

Regarding `CC(=O)N1CCCC2(C1)CN(c1nncs1)CCO2.O=C(O)C(F)(F)F` (stereo not drawn), the “Percent Effect” value (30.3 µM, […]) is 42.05%.

With `O=C(c1ccco1)N1CCCC2(C1)CN(c1nncs1)CCO2` (stereo not drawn), under “30.3 µM, […]”, the “Percent Effect” value is reported as 54.73%.

Take `O=C(CCO)N1CCOC2(CCCN(C(=O)c3ccco3)C2)C1` (stereo not drawn): under “30 µM, 30.03 µM”, the “Percent Effect” value is -4.275%.

As for `CO[C@@H]1CCN(S(=O)(=O)c2cccs2)[C@H]1Cc1cccnc1.O=C(O)C(F)(F)F`, the “Percent Effect” value (30.3 µM, […]) is listed as 35.84%.

Regarding `Cc1cccc(C)c1OCC(=O)NS(=O)(=O)c1c(C)noc1C`, for the setting “30 µM”, the “Percent Effect” value is reported as 12.57%.

For the compound `CC(C)S(=O)(=O)N1CCC(c2[nH]ncc2S(C)(=O)=O)C1` (stereo not drawn), the “Percent Effect” value (30.3 µM, […]) is on record as -8.157%.

In the case of `COc1ccc(-c2cc(CN)ccc2F)c(OC)c1OC`, the “Percent Effect” value (30.3 µM, […]) is given as -7.273%.

As to `COc1ccc(-c2ccccc2CCN)c(OC)c1OC`, the “Percent Effect” value (30.3 µM, […]) is on record as 95.35%.

For the compound `COc1ccc(-c2ccccc2CN)c(OC)c1`, where the note is “30.3 µM, […]”, the “Percent Effect” value is 18.4%.

On to `CC(C)N1CC[C@@H]2[C@H](COCC3CC3)CN(C)C(=O)[C@@H]2CC1.O=C(O)C(F)(F)F`, for which the “Percent Effect” value (30.3 µM, […]) worked out at 9.802%.

`CS(=O)(=O)c1ccc(NC(=O)NCCC2=CCCCC2)cc1`: the “Percent Effect” value (30.3 µM, […]) is listed as 16.41%.

With `O=C(NC(CN1CCCC1)c1ccccc1)c1c(O)cc(F)cc1F` (stereo not drawn), the “Percent Effect” value (30.3 µM, […]) is given as 5.752%.

For the compound `COc1ccc(CNC(Cn2cncn2)c2ccccc2)cc1C` (stereo not drawn), the “Percent Effect” value (30.3 µM, […]) came out at 17.02%.

As for `Cc1ccc(CNC(c2ccccc2)c2nccn2C)cc1.Cl` (stereo not drawn), the “Percent Effect” value (30 µM) is on record as -15.51%.

As for `Cl.O=C(NCc1ccc(F)cc1)N1CCN(CC(O)C2CC2)CC1` (stereo not drawn), the “Percent Effect” value (30.3 µM, […]) was found to be 10.63%.

With `CNS(=O)(=O)c1cccc(C(C)NCc2ccc(F)c(F)c2)c1` (stereo not drawn), where the note is “30.3 µM, […]”, the “Percent Effect” value worked out at 11.11%.

`Cc1ccc(CNC(CN2CCN(C)CC2)c2ccccc2)cc1` (stereo not drawn): for the setting “30 µM, 30.03 µM”, the “Percent Effect” value came to 94.58%.

On to `Cc1ccc(CNC(=O)CN2CCN(CC(O)C3CC3)CC2)cc1.Cl.Cl` (stereo not drawn), for which, for the setting “30 µM, 30.03 µM”, the “Percent Effect” value is listed as 31.99%.

Regarding `Cc1ccc(CNC(c2ccccc2)c2nccn2C)cc1C` (stereo not drawn), under “30 µM, 30.03 µM”, the “Percent Effect” value is on record as 38.71%.

In the case of `Cn1cc(C(NCc2ccc(F)cc2)c2cccc(F)c2)cn1` (stereo not drawn), under “30.3 µM, […]”, the “Percent Effect” value is 7.526%.
